TDP1 cell noCPT = qHTS for Inhibitors of human tyrosyl-DNA phosphodiesterase 1 (TDP1): qHTS in cells in absence of CPT; DT40 Tdp1-/- hTDP1 cells, no CPT, ATP luminescence, 48 h; Potency, µM (series often up to 46.2 µM), inactives show at the top dose activity change, negative = growth inhibition, hits mostly inhibitors; actives 15% (n = 420,000); AID 686978, 2013; also: potency is read from the fitted curve at half-maximal effect; nearly all actives have a fitted effect of over 55% in size
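Compound effects on proliferation are scored in DT40 Tdp1-/-;hTDP1 cells in the absence of CPT. ATP levels (CellTiter-Glo luminescence) are recorded after a ≥48 hr, 37 °C incubation.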
DT40 TDP1 CPT = growth inhibition of DT40 Tdp1-/-;hTDP1 cells with camptothecin (screen for TDP1 inhibitors). actives 12% (n = 420,000). Potency, µM (doses to about 46.2 µM), for inactives: at the top dose activity change, negative = growth inhibition, most hits filed as inhibitors. chicken DT40 Tdp1-/-;hTDP1 cells + 20 nM CPT, ATP luminescence, 48 h; also: potency is read from the fitted curve at half-maximal effect; nearly all actives have a fitted effect of over 55% in size
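Chicken DT40 Tdp1-/- cells complemented with human TDP1, 400 cells/well, exposed to compounds plus 20 nM camptothecin for at least 48 h at 37 C; viability read as ATP content by CellTiter-Glo luminescence.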
HT1080NT lethal = kills 2HG-producing HT-1080-NT fibrosarcoma cells; actives 1.6% (n = 360,000); Potency, µM (series often up to 46.1 µM), for inactives: top-dose activity, negative = less viability, hits mostly cytotoxic; HT-1080-NT fibrosarcoma viability, CellTiter-Glo ATP luminescence, 48 h;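 also: NT is the 2HG producing partner of a matched IDH1 knockdown line; potency is read from the fitted curve at half-maximal effect; 0% = DMSO-treated cells and -100% = media-only wells without cells; nearly all actives have a fitted effect of over 55% in size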
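A 48-hour cytotoxicity screen used HT-1080-NT cells plated 2 hours before compound delivery. ATP-based CellTiter-Glo luminescence measured viability, normalized to DMSO and no-cell controls.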
IL-1B inflam inh = inflammasome signaling inhibition, IL-1 beta readout; actives 4.7% (n = 360,000); activity change, % at 57.5 µM; THP-1 LPS/ATP IL-1B secretion, AlphaLISA, 16 h; hits give low values; in the data active = activity change below about -50%; inconclusive = mostly about -30% to -49%
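THP-1 cells pretreated 1 hr with compounds (up to 57.5 uM final), then stimulated with LPS (250 ng/mL final) plus ATP (1.25 mM final); secreted IL-1B measured by AlphaLISA after 16 hr, decreased signal indicating inhibition.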
HT1080 IDH1KD tx = kills HT-1080 cells with IDH1 knockdown. HT-1080 IDH1 knockdown viability, ATP luminescence, 48 h. Potency, µM (top dose mostly 46.1 µM), inactives show top-dose activity, negative = toxicity, actives largely listed as cytotoxic. actives 2% (n = 360,000). AID 686971;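 also: potency is read from the fitted curve at half-maximal effect; 0% = DMSO wells and -100% = cell-free medium wells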
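Viability of IDH1-knockdown HT-1080 fibrosarcoma cells was assessed by CellTiter-Glo after 48 h at 37 °C with titrated compound; concentration-effect curves were classified by fit quality and response size.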
Numbers without * were called inactive; ? = inconclusive; . = no result shown. Sampled rows, rich in hits. Any-hit rate of the full collection: about 19%. Unless noted, calls follow the shape of the dose curve; as a rule, active = well fitted curve in the direction sought with a large enough effect; inconclusive = small, poorly fitted or top-dose-only effect, or another doubt; inactive = no such curve, though single readings can be large; an effect the other way counts as inactive or inconclusive. Unless noted, % is scaled to controls: 0 for no effect and ±100 for the full control effect.

SMILES	TDP1 cell noCPT	DT40 TDP1 CPT	HT1080NT lethal	IL-1B inflam inh	HT1080 IDH1KD tx
OCC[C@@H]1C[C@@H](O)[C@H](O)[C@@]2(OCCc3ccccc32)O1	1%	9%	7%	17	7%
Cc1ccc2nc(C)cc(Nc3ccc4c(c3)OCCO4)c2c1	13µM*	22µM*	?	?	?
CCCCOCP(=O)(CCCC)COCCCC	?	-24%	12%	8	17%
CCCn1c(CCC(=O)Nc2cccc(C)c2C)nc2cccnc21	?	-30%	.	.	.
CN(C)c1ccc(/C=C/c2c[n+](C)cc3ccccc23)cc1	0.28µM*	0.35µM*	.	.	.
O=C(NCc1ccccc1)c1ccc(S(=O)(=O)N2CCCCCC2)cc1	?	?	-4%	-25	0%
COc1ccc(/C=N/NC(=O)c2[nH]c3ccc(Br)cc3c2-c2ccccc2)cc1	0.92µM*	0.82µM*	0.037µM*	78	0.0052µM*
O=[N+]([O-])c1ccc2c(c1)C=C/C2=C\c1ccc(C=S)cc1	11µM*	?	.	.	.
COc1ccc(NC(=O)Nc2cnccn2)cc1OC	3%	-9%	10%	-11	18%
Oc1ccc(-c2nc3cnccn3c2Nc2ccc3c(c2)OCCO3)cc1	-8%	2%	2%	69	3%
CC(C)(C)OC(=O)NCCCCCc1nnc(SCc2ccc(F)cc2)o1	23µM*	?	-26%	-14	-30%
CCN(CC)S(=O)(=O)c1ccc(C(C)NC(=O)Cc2c[nH]c3ccccc23)cc1 (centres undefined)	?	-17%	-22%	-2	-28%
O=c1cc(CSc2ccccc2)[nH]c2ccccc12	?	26µM*	-1%	15	7%
CCOc1ccc(C(=O)Nc2nnc(SCC(=O)NCC3CCCO3)s2)cc1OCC (centres undefined)	-12%	-17%	-3%	-15	-5%
CCOc1cc(C=O)cc(Cl)c1OCC(N)=O	18µM*	?	2%	31	10%
COc1cc(OC)cc(-c2nc3nc(C)c(CCC(=O)Nc4ccc(F)cc4F)c(C)n3n2)c1	13µM*	?	.	.	.
COc1ccc(-c2ccc(C(=O)Nc3cccc(C(C)=O)c3)c3occc23)c(C)c1	8.2µM*	12µM*	-22%	11	?
Cc1sc2nc(CN3CCOCC3)nc(NS(=O)(=O)c3cc(Cl)ccc3Cl)c2c1C	7%	-2%	-4%	46	-1%
CNC(=O)/C(=C\c1ccc2c(c1)OCO2)NC(=O)c1ccc(Br)cc1	-14%	-8%	-2%	-7	2%
O=C(N/N=C/c1ccc[nH]1)c1ccc([N+](=O)[O-])cc1	-24%	-20%	-3%	-2	-3%
CC(C)N(C(=O)[C@H]1C[C@H](CC(=O)NCC23CC4CC(CC(C4)C2)C3)C(=O)N2CCc3c([nH]c4cc(-c5ccco5)ccc34)[C@]12C)C(C)C	?	?	2%	-24	8%
COc1ccc(S(=O)(=O)Nc2cccc(S(=O)(=O)N3CCCC3)c2)cc1OC	-7%	-7%	-1%	13	-2%
CCOC(=O)N1CCN(C(=O)CCl)CC1	?	?	?	-92*	?
COc1ccc(NC(=O)CCCn2nc(C)c3c(C)n(-c4ccccc4)nc3c2=O)cc1	12%	-13%	4%	-5	2%
CN(C)C(=O)CCc1ccc2c3c([nH]c2c1)[C@]1(C)[C@@H](C(=O)N2CCOCC2)C[C@H](CC(=O)NCc2ccco2)C(=O)N1CC3	-13%	-11%	4%	0	7%
SMILES	TDP1 cell noCPT	DT40 TDP1 CPT	HT1080NT lethal	IL-1B inflam inh	HT1080 IDH1KD tx
O=C(c1cccc2ccccc12)C1CCCN(C(=O)c2ccc(N3CCOCC3)cc2)C1 (centres undefined)	23µM*	?	?	?	?
CC1(C(=O)NCc2cccc3ccccc23)CCN1Cc1ccccc1OC(F)F (centres undefined)	15µM*	21µM*	?	?	?
O=C(CCc1nnc2n(Cc3ccccc3Cl)c(=O)c3ccccc3n12)Nc1ccc(F)c(F)c1	21µM*	23µM*	.	.	.
CC(=O)N1CCN(C(=S)c2ccc(-c3ccc(Cl)cc3)o2)CC1	26µM*	?	-12%	-12	-10%
COc1ccc(Oc2ncc3ncc(=O)n(-c4ccc(OC)cc4)c3n2)cc1	-26%	-5%	.	.	.
N#Cc1ccc(C(=O)N2CCCCC2c2cc(C(=O)Nc3ccccc3Cl)no2)cc1 (centres undefined)	?	-26%	25%	-6	18%
Clc1ccccc1OCc1nnc2n1CCCCC2	26%	-24%	-4%	-5	1%
CC(C)CNc1nnnc2c1sc1nc(N3CCOCC3)c3c(c12)CCCC3	?	?	17%	21	6%
COc1cc2c(cc1OC)C(CNC(=O)C=Cc1ccccc1)C2 (centres undefined)	?	-21%	1%	42	1%
CCOC(=O)c1nn(-c2ccccc2)c(C#N)c1NC(=O)c1nn(CC)cc1Br	18µM*	15µM*	-23%	-14	-4%
COc1ccc(/C=N/NC(N)=S)cc1	?	?	?	1	22%
Cc1ccccc1S(=O)(=O)Cc1ccc(C(=O)N2CCN(c3cccc(C)c3C)CC2)o1	4.1µM*	5.2µM*	5.8µM*	0	6.5µM*
CCOc1ccccc1CNC(=O)c1ccc(-c2nc(CSc3ccc(C)cc3)c(C)o2)cc1	13µM*	9.2µM*	.	.	.
CCn1c(-c2ccc(N(C)C)cc2)nc2ccccc21	3.7µM*	12µM*	-2%	-12	?
Cc1cc(C)cc(C(=O)N(Cc2ccco2)c2c(N)n(Cc3ccccc3)c(=O)[nH]c2=O)c1	3%	1%	5%	-18	18%
C=CCN1C(=O)/C(=C\c2cccs2)C(C(=O)OC)=C1C	-20%	-23%	-1%	-16	-1%
COc1ccc(NC(=O)CN2C(=O)COc3ccc(S(=O)(=O)N4CCCCCC4)cc32)cc1	16µM*	4.6µM*	7%	-14	1%
